{
  "source": "PubChem BioAssay (NCI)",
  "note": "The panel holds about 79,000 compounds, 15% with a hit somewhere; the sample as a whole holds those more often. Unmarked numbers belong to inactive results. Activity calls are given as the source filed them. Rule as the data show it: active = growth inhibition above about 70%; inactive = the rest.",
  "data": [
    {"experiment": "NCI Yeast Anticancer Drug Screen. Data for the bub3 strain (AID 167)", "details": "S. cerevisiae bub3 mutant strain, at 50.0 µM, hits give high values", "how_it_was_run": "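Growth of a checkpoint-deficient yeast mutant is measured after compound exposure. Values represent inhibition relative to vehicle.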", "values": [
      {"smiles": "O=P(Oc1ccccc1)(Oc1ccccc1)C(O)c1ccccc1", "note": "(stereo unspecified)", "growth inhibition": "-8.4%"},
      {"smiles": "CNC(=O)C(Cl)Cl", "growth inhibition": "-8.1%"},
      {"smiles": "CCOC(=O)CC(Br)C(=O)CBr", "note": "(stereo unspecified)", "growth inhibition": "2.6%"},
      {"smiles": "CC(C)C1NC(C(C)C)N2C(C(C)C)N12", "note": "(stereo unspecified)", "growth inhibition": "-2.25%"},
      {"smiles": "O=[C-]C(F)(F)F.[C-]#[O+].[C-]#[O+].[C-]#[O+].[Mo].[c-]1[c-][c-][cH-][c-]1", "growth inhibition": "21.4%"},
      {"smiles": "COc1ccc2ccc([Se]c3ccc4ccc(OC)cc4c3)cc2c1", "growth inhibition": "7.55%"},
      {"smiles": "Nc1cccc2c1Cc1cc([N+](=O)[O-])ccc1-2", "growth inhibition": "3.6%"},
      {"smiles": "CN(C)CCNC(=O)c1ccc(N(CCCl)CCCl)c([N+](=O)[O-])c1[N+](=O)[O-]", "growth inhibition": "9.65%"},
      {"smiles": "O=S(=O)(O)C(Br)(Br)Br", "growth inhibition": "7.25%"},
      {"smiles": "FC(F)(F)C(OP(OC(C(F)(F)F)C(F)(F)F)OC(C(F)(F)F)C(F)(F)F)C(F)(F)F", "growth inhibition": "-4.9%"},
      {"smiles": "CCCCCCCCCCCCCCCC(=O)[O][Hg][c]1ccccc1", "growth inhibition": "99.2% (active)"},
      {"smiles": "O=[N+]([O-])c1ccc(OCc2ccc(S(=O)(=O)F)cc2Cl)c(Cl)c1", "growth inhibition": "-3.55%"},
      {"smiles": "Oc1ccc(Nc2ncnc3nc[nH]c23)cc1CN(CCCl)CCCl", "growth inhibition": "-15.5%"},
      {"smiles": "CCOC(=O)C[S][Sn]([Cl])([Cl])[S]CC(=O)OCC", "growth inhibition": "-5.2%"},
      {"smiles": "CCCn1cc2c3c(cccc31)[C@H]1C[C@@H](C)CN(C)[C@@H]1C2", "growth inhibition": "44%"},
      {"smiles": "CC(C)c1cccc(C(C)C)c1NC(=O)/C(CC(=O)CC(c1ccccc1)c1c(O)c2ccccc2oc1=O)=N/O", "note": "(stereo unspecified)", "growth inhibition": "-15.8%"}
    ]}
  ]
}
